TDP1 block = qHTS Assay for Inhibitors of Tyrosyl-DNA Phosphodiesterase (TDP1); Tyrosyl-DNA phosphodiesterase 1 (Homo sapiens), Q9NUW8; recombinant TDP1, AlphaScreen DNA substrate cleavage; Potency, µM (titrated, usually from 130 µM), usual class: inhibitors; hit rate 0.28% among 350,000; also: nearly all actives have a fitted effect of over 40% in size
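Enzyme-compound mixtures sat 15 min at room temperature, followed by a 5 min reaction with 15 nM final substrate and 10 min with AlphaScreen beads. Recombinant human Tdp1 was used at 1 nM final.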
HP1b chromo inh = HTS for Inhibitors of HP1-beta Chromodomain Interactions with Methylated Histone Tails. Chromobox protein homolog 1 (Homo sapiens), P83916. AlphaScreen HP1-beta / biotin-H3K9me3 peptide binding. Potency, µM (series often up to 114 µM), actives largely listed as inhibitors. hit rate 0.56% among 390,000. AID 540317, 2011; also: nearly all actives have a fitted effect of over 70% in size
Target sequence (P83916 whole entry, looked up): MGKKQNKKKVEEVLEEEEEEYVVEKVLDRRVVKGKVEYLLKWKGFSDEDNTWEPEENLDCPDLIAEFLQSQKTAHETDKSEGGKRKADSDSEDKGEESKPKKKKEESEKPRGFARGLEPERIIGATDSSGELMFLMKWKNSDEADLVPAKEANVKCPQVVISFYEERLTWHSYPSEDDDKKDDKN
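AlphaScreen: HP1-beta (50 nM) preformed 30 min with biotin-H3(1-18)K9me3 peptide (50 nM) in PBS pH 7.4, 0.01% Tween-20. Compound added for 30 min at RT, then streptavidin donor/nickel chelate acceptor beads (10 ug/mL) for 30 min.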
Six1-Eya2 inh = qHTS Assay for Inhibitors of the Six1/Eya2 Interaction; Homeobox protein SIX1 (Homo sapiens) + Protein phosphatase EYA2 (Homo sapiens), …; AlphaScreen GST-Six1/His-Eya2 binding, biochemical; hits give low values; activity change, % (concentration not given with the values); hit rate 0.56% among 360,000; in the data active = activity change below about -65%; inconclusive = mostly about -30% to -63%
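AlphaScreen luminescence read after one hour at 37 °C in darkness. Pin-transferred compounds met GST-Six1 and His-Eya2 protein (5X stock 250 nM/500 nM) plus glutathione donor and Ni-chelate acceptor beads (5X, 50 ug/mL).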
CtBP-E1A blk = qHTS Assay for Inhibitors of the CtBP/E1A Interaction; AlphaScreen GST-E1A/His-CtBP binding, 1536-well; hits give low values; activity change, % (concentration not given with the values); hit rate 0.49% among 340,000; AID 651724, 2012; in the data active = activity change below about -65%; inconclusive = mostly about -30% to -63%
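Steps: dispense buffer (Tris pH 8.0, NaCl 300 mM, TCEP 1 mM, BSA, Tween 20); add 5X protein mix (GST-E1A, His-CtBP, 125 nM each); pin 23 nL compound; 2 h at 37 °C, dark; add 5X beads (50 ug/mL); 1 h; read.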
JMJD2A Tudor = qHTS Assay for Inhibitors of JMJD2A-Tudor Domain. AID 504339, 2011. hit rate 4.4% among 390,000. AlphaScreen JMJD2A-Tudor / H3K4me3 peptide binding. Potency, µM (highest dose often 114 µM), hits mostly inhibitors. Lysine-specific demethylase 4A (Homo sapiens), O75164; also: nearly all actives have a fitted effect of over 50% in size
BAZ2B inh = qHTS Assay for Inhibitors of BAZ2B. Bromodomain adjacent to zinc finger domain protein 2B (Homo sapiens), Q9UIF8. AlphaScreen BAZ2B-H3K14Ac peptide displacement. Potency, µM (titrated, usually from 114 µM), actives largely listed as inhibitors. hit rate 4.4% among 360,000. AID 504333, 2011; also: nearly all actives have a fitted effect of over 60% in size
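AlphaScreen luminescence quantifies BAZ2B engagement of H3K14Ac peptide; the protein and biotinylated peptide are both at 50 nM final, buffer PBS pH 7.4 with 0.01% Tween-20, all steps at room temperature.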
Hits are given with their value; n = inactive; u = inconclusive; x = not tested or not shown; [ ] = dose if it differs, or a comment. Sampled rows, rich in hits. Any-hit rate of the full collection: about 5.3%. Unless noted, calls follow the shape of the dose curve; as a rule, active = well fitted inhibition curve with a large enough effect; inconclusive = small, poorly fitted or top-dose-only effect; inactive = no such curve, though single readings can be large or run the other way.

SMILES | TDP1 block | HP1b chromo inh | Six1-Eya2 inh | CtBP-E1A blk | JMJD2A Tudor | BAZ2B inh
Cc1ccc(C(=O)C(c2ccccc2)N2Cc3ccccc3C2=N)cc1 (stereo not drawn) | n | u | n | n | 28µM | 32µM
COc1cccc(/C=N/NC(=S)NC2CC3CCC2C3)c1OC (stereo not drawn) | n | n | n | x | n | n
CCN1CCN(c2ccc(NC(=O)c3ccc(Br)o3)cc2)CC1 | n | n | n | n | n | n
CC(=O)N1CCN(c2ccc(NCc3ccc4c(c3)OCO4)cc2)CC1 | n | n | n | n | u | u
COCCn1c(NC(=S)NC(=O)C2CC2)cc(=O)[nH]c1=O | n | n | n | n | 1µM | u
O=C(Nc1ccc(C(=O)OCc2cc(=O)n3c4c(sc3n2)CCCC4)cc1)c1cccc(F)c1 | n | n | x | x | n | n
Cc1c(-c2nc(-c3ccc4c(c3)[nH]c(=O)n4C)no2)cccc1[N+](=O)[O-] | n | n | x | x | n | n
CCN(CCCNC(=O)CN1N=C(c2ccc(OC)cc2)CCC1=O)c1cccc(C)c1 | n | u | x | x | 79µM | 40µM
C=CCn1c(-c2cc(OC)cc(OC)c2)n[nH]c1=S | n | n | n | n | 32µM | n
CCOc1cc(/C=C2/C(=O)ON=C2C)cc(Br)c1O | x | n | n | x | n | 16µM
Cc1cccc(NC(=S)NC(=O)/C=C/c2ccco2)c1 | n | u | n | n | u | 44.7µM
CO[C@H]1/C=C/O[C@@]2(C)Oc3c(C)c(O)c4c(O)c(c(C=NN5CCN(C)CC5)c(O)c4c3C2=O)NC(=O)/C(C)=C\C=C\[C@H](C)[C@H](O)[C@@H](C)[C@@H](O)[C@@H](C)[C@H](OC(C)=O)[C@@H]1C | x | u | n | n | n | u
CCOc1ccc(NS(=O)(=O)c2ccc(NC(=O)N3CCCC3)cc2)cc1 | n | n | x | x | n | n
COC(=O)c1ccc(NC(=O)C2CCN(C(=O)c3cc(OC)c(OC)c(OC)c3)CC2)cc1 | n | n | n | n | 45µM | n
CCn1c(CCNC(=O)c2cccs2)nnc1SCC(=O)c1ccc(OC)cc1 | x | u | n | n | 28.2µM | x
COc1ccc2c(c1)CCC1[C@@H]2CCC2(C)[C@@H](NCCCCCCN3C(=O)C=CC3=O)CC[C@@H]12 (stereo partly drawn) | n | x | x | x | x | x
COc1cc2[nH]c(=S)nc(NCCc3ccc(S(N)(=O)=O)cc3)c2cc1OC | n | n | -89.5 | -90.2 | n | n
CC(C)C[C@@H](CN)NC(=O)c1nc[nH]c1C(=O)N[C@@H](Cc1ccccc1)C(=O)CNC[C@H](C)NC(=O)c1nc[nH]c1C(=O)N[C@@H](C)C(=O)O | x | n | n | n | 79µM | x
CSc1nc2ccc(NC(=O)c3ccccn3)cc2s1 | n | n | n | n | 28.2µM | n
Cc1ccc(C(=O)OCC(=O)NCc2ccco2)s1 | x | n | n | n | 35µM | n
CC1=C(/C=C/C(=C/C=C/C(C)=C/C(=O)O)c2ccc(C)cc2)C(C)(C)CCC1 | n | x | x | x | x | x
Cc1ccc(Cl)cc1NC(=O)N1CCc2cc(S(=O)(=O)N3CCC(C)CC3)ccc21 | n | n | x | x | n | n
C=CCn1c(SCC(=O)c2ccc(O)c(O)c2)nnc1-c1cccc(OC)c1 | n | n | n | n | u | 50.1µM
CCOC(=O)c1ccc(NC(=O)Cn2nc3c4ccccc4n(Cc4cccc(F)c4)cc-3c2=O)cc1 | n | n | x | x | n | n
CCN(CC)C(=O)c1sc2c(c1C)c(=O)n(Cc1ccccc1)c(=O)n2Cc1ccccc1C | n | n | x | x | n | n
SMILES | TDP1 block | HP1b chromo inh | Six1-Eya2 inh | CtBP-E1A blk | JMJD2A Tudor | BAZ2B inh
O=C1S/C(=C/c2ccc(N3CCOCC3)o2)C(=O)N1Cc1ccc(F)cc1 | n | n | n | n | 89.1µM | n
Cc1ccc(S(=O)(=O)N2CCN(C(=O)COC(=O)/C=C/c3ccc(F)cc3)CC2)c(C)c1 | n | n | n | n | n | n
CCOC(=O)N1CCN(S(=O)(=O)c2ccc(C(=O)Nc3nnc(CSC)o3)cc2)CC1 | n | n | u | n | 45µM | 79µM
CC1=C(C(=O)Nc2ccc(C)cc2C)C(c2ccc[nH]2)n2ncnc2N1 (stereo not drawn) | n | n | x | x | n | n
COc1cccc(/C=N/NC(=O)c2cc(-c3cccn3C)n[nH]2)c1O | n | n | -89.8 | -89.9 | u | u
C/C(=N\NC(=O)c1cc(O)cc(O)c1)c1ccc(NC(=O)Cc2ccccc2)cc1 | 1.8µM | 32µM | -89 | -89 | 14µM | 8.9µM
COc1cc(C2Nc3cccc4cccc(c34)N2)cc(OC)c1OC(C)=O | n | u | n | n | u | u
N#CC(=C1C=CC(=NO)C(Cl)=C1)c1ccc(Cl)cc1 | x | u | n | n | 20µM | x
CN(C)c1ccc(C(CNS(=O)(=O)c2ccc(F)cc2)N2CCc3ccccc32)cc1 (stereo not drawn) | n | u | x | x | 20µM | 10µM
Cc1ccc(S(=O)(=O)C(CNS(=O)(=O)c2cc(F)ccc2F)c2cccs2)cc1 (stereo not drawn) | n | n | x | x | n | n
Cc1ccnc(NC(=S)NC(=O)/C=C/c2ccccc2)c1 | n | n | n | n | n | n
c1ccc(CN2CCOCC2)nc1 | x | n | n | n | 11.2µM | x
Cc1nc(NCc2ccccc2)c2nc(-c3ccccc3)n(C(C)CN(C)C)c2n1 (stereo not drawn) | n | x | x | x | x | x
CSc1ccc(CNC(=O)CCn2ccc3cc(S(=O)(=O)N4CCC(C)CC4)ccc32)cc1 | n | n | x | x | n | n
COc1cc(NC(=O)c2ccc(Cl)cc2)c(OC)cc1NC(=O)CN1CCOCC1 | n | n | n | n | n | n
Cc1cccc(N2C(=O)C(Cl)=C(Nc3c(C)n(C)n(-c4ccccc4)c3=O)C2=O)c1C | n | n | n | n | n | 50.1µM
CC(=O)Oc1cc(C(=O)OCC(=O)NC23CC4CC(CC(C4)C2)C3)cc(OC(C)=O)c1OC(C)=O | x | u | n | n | 3.5µM | x
O=C1COc2ccc(-c3csc(=Nc4ccc(OC(F)F)cc4)n3CC3CCCO3)cc2N1 (stereo not drawn) | n | n | n | n | u | u
CN1C(=O)Cc2cc(S(=O)(=O)CCC(=O)Nc3ccc(Cl)cc3)ccc21 | n | n | x | x | n | n
Cc1ccc(CNC(=O)C2CCCN(c3nc4ccccc4n4cccc34)C2)cc1 (stereo not drawn) | n | n | x | x | n | n
CCC(Sc1ncccc1C(=O)O)C(=O)N1CCOCC1 (stereo not drawn) | n | n | n | n | 5.62µM | u
CN1C(=O)c2cccc3c(S(=O)(=O)Nc4ccc(O)c(C(=O)O)c4)ccc1c23 | x | n | -72 | u | n | n
CN(C)c1ccc([C@@H]2[C@@H]([N+](=O)[O-])[C@H]3C=Cc4ccccc4N3[C@H]2C(=O)c2ccc(Cl)cc2)cc1 | n | u | n | u | 45µM | 32µM
Clc1ccc(OCCCNCc2ccccc2)c2ccccc12 | x | u | n | n | 28µM | 50µM
CC[n+]1c(/C=C2\Sc3ccccc3N2C)ccc2cccc(C)c21 | n | u | u | n | n | 44.7µM
C#CCOCCOCCOCCNc1nc(N2CCN(C(=O)[C@H](CCCCN)n3cc(CN)nn3)CC2)nc(N2CCN(C(=O)[C@H](CCCN=C(N)N)n3cc(C(N)[C@H](C)CC)nn3)CC2)n1 (stereo partly drawn) | n | n | n | n | 79µM | x

Source: PubChem BioAssay
